From PubChem BioAssay
This is one part of the list. Values without a mark were called inactive. The source made the active and inactive calls.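 The calls were made as follows, unless noted: active = Primary-screen hit whose thallium flux fell at least 3 control SD below untreated wells in both duplicates, with normal baseline fluorescence; inactive = the rest.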

Assays:
[1] = target: Inward rectifier potassium channel 2 (Mus musculus) (UniProt P35561); assay: inhibition of Kir2.1 inward rectifier potassium flux – cell-based, FluxOR thallium flux, duplicate, confirmation (AID 2032); conditions: Kir2.1-expressing cells, FluxOR thallium flux fluorescence, at 10 µM; stronger effect = lower value
Sequence of Inward rectifier potassium channel 2 (Mus musculus) (P35561 whole entry, looked up): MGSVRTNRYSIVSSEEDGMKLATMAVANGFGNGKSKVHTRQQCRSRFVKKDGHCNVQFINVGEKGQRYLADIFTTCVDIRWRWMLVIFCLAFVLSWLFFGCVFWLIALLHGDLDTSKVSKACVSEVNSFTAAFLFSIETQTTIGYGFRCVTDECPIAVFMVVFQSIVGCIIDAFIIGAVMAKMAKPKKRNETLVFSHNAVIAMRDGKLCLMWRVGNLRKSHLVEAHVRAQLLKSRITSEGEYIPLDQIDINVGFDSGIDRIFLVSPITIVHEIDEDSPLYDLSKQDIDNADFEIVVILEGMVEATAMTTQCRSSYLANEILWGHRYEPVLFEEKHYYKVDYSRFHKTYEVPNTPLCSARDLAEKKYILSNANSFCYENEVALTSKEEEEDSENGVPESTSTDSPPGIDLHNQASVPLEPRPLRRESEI

[2] = parental HEK293 cell activity, no Kir2.1 – FluxOR thallium flux, duplicate, single concentration, counter-screen for Kir2.1 inhibitor project, confirmation (AID 2105;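 active = dye signal at least 3 control SD above or below untreated wells in both duplicates, raw fluorescence within 3, either direction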;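 as to FluxOR signal as % of negative control (100 = no effect): percent is based on the flux ratio of peak minus minimum fluorescence over baseline F0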); conditions: parental HEK293 cells, FluxOR thallium flux fluorescence, at 10 µM; 0% = unstimulated blank wells

For `CCCOc1ccc(C(=O)C(CCC(CNCC)C(=O)c2ccc(OCCC)cc2)CNCC)cc1` (stereo not drawn), the Tl flux remaining, % of negative control (stronger effect = lower value) [1] was 48% (active) and the outcome [2] was “inactive”.
With `CCC(Cc1ccccc1)NS(=O)(=O)c1ccc2c(c1)NC(=O)CS2` (stereo not drawn) the Tl flux remaining, % of negative control (stronger effect = lower value) [1] was 62% (active) and the outcome [2] was “inactive”.
In the case of `CC(C)(C)c1cc2cccnc2n1Cc1cccc(F)c1`, the Tl flux remaining, % of negative control (stronger effect = lower value) [1] was 72% (active) and the outcome [2] was “inactive”.
For `c1ccc(CSc2nnc(-c3ccco3)n2Cc2ccccc2)cc1`, the Tl flux remaining, % of negative control (stronger effect = lower value) [1] was 54% (active) and the outcome [2] was “inactive”.
For `CCCCCCCCCCOC(=O)Cn1c(COc2ccc(C)cc2)[n+](C)c2ccccc21`, the outcome [1] was “inactive” and the outcome [2] was “inactive”.
For `Cn1c(SCC(=O)N2CCCc3ccccc32)nc2ccccc2c1=O`, the Tl flux remaining, % of negative control (stronger effect = lower value) [1] was 71.5% (active) and the FluxOR signal as % of negative control (100 = no effect) [2] was 66.5% (active).
In the case of `CN(Cc1ccccc1)C(=O)CCc1ccccc1`, the outcome [1] was “inactive” and the outcome [2] was “inactive”.
With `Clc1ccc(-c2cc(C3CCNCC3)[nH]n2)c(Cl)c1` the Tl flux remaining, % of negative control (stronger effect = lower value) [1] was 22.5% (active) and the outcome [2] was “inactive”.
For `CCC(=O)OCc1c(C(F)(F)F)nn(C)c1Oc1cccc(C(F)(F)F)c1`, the outcome [1] was “inactive” and the outcome [2] was “inactive”.
For `COc1ccc(Nc2ncnc3sc(C)cc23)cc1`, the outcome [1] was “inactive” and the outcome [2] was “inactive”.
For `CC1CN(C(=O)CCC(=O)NCCCN2CCC(Cc3ccccc3)CC2)c2cc(Cl)ccc2O1` (stereo not drawn), the Tl flux remaining, % of negative control (stronger effect = lower value) [1] was 35.5% (active) and the outcome [2] was “inactive”.
In the case of `CCN(CC)CCC(c1ccc2c(c1)OCO2)c1c(OC)cc(OC)c2c(-c3ccccc3)cc(=O)oc12` (stereo not drawn), the Tl flux remaining, % of negative control (stronger effect = lower value) [1] was 65.5% (active) and the outcome [2] was “inactive”.
With `COc1ccccc1CCNS(=O)(=O)c1cc2c3c(c1)C(C)C(=O)N3CCC2` (stereo not drawn) the Tl flux remaining, % of negative control (stronger effect = lower value) [1] was 62% (active) and the outcome [2] was “inactive”.
With `COc1cccc(CNCCc2c[nH]c3ccccc23)c1OCc1ccccc1F` the Tl flux remaining, % of negative control (stronger effect = lower value) [1] was 23.5% (active) and the outcome [2] was “inactive”.
With `Cc1cc(C)c(C)c(S(=O)(=O)Nc2ccc(O)cc2)c1C` the Tl flux remaining, % of negative control (stronger effect = lower value) [1] was 65.5% (active) and the outcome [2] was “inactive”.
With `Cc1ccc(-c2nn(-c3ccccc3)cc2/C=C2\SC(=S)N(CCCCCC(=O)O)C2=O)o1` the outcome [1] was “inactive” and the FluxOR signal as % of negative control (100 = no effect) [2] was 75% (active).
In the case of `CCCCCCCCCCOC(=O)Cn1c(COc2cccc(OC)c2)[n+](C)c2ccccc21`, the outcome [1] was “inactive” and the outcome [2] was “inactive”.
For `COc1ccc(C(CCNCc2ccccc2F)c2ccc(F)cc2)cc1` (stereo not drawn), the Tl flux remaining, % of negative control (stronger effect = lower value) [1] was 39.5% (active) and the outcome [2] was “inactive”.
For `CCn1cc(CCC(=O)NCc2ccc(F)cc2)c2ccccc21`, the Tl flux remaining, % of negative control (stronger effect = lower value) [1] was 56.5% (active) and the outcome [2] was “inactive”.
For `OCCNCc1cccc(OCc2ccccc2Cl)c1`, the Tl flux remaining, % of negative control (stronger effect = lower value) [1] was 62% (active) and the outcome [2] was “inactive”.
For `COc1ccccc1-c1n[nH]c2c1[C@H](C)CC[C@H]2C(C)C`, the outcome [1] was “inactive” and the outcome [2] was “inactive”.
For `CSc1c(SCc2ccccc2)cnn(Cc2ccccc2)c1=O`, the outcome [1] was “inactive” and the outcome [2] was “inactive”.
For `COc1ccc(CCNCc2c(-c3ccccc3)n(C)c3ccccc23)cc1`, the Tl flux remaining, % of negative control (stronger effect = lower value) [1] was 33.5% (active) and the FluxOR signal as % of negative control (100 = no effect) [2] was 72% (active).
In the case of `COc1ccc(CN2CCC(c3nc4ccc(Cl)cc4[nH]3)CC2)cc1`, the Tl flux remaining, % of negative control (stronger effect = lower value) [1] was 30% (active) and the outcome [2] was “inactive”.
With `CCCCCCCCn1c2c(c(=N)c3c1CCC3)CCCC2` the Tl flux remaining, % of negative control (stronger effect = lower value) [1] was 10% (active) and the outcome [2] was “inactive”.
In the case of `CC1COc2ccccc2N1S(=O)(=O)c1ccccc1` (stereo not drawn), the Tl flux remaining, % of negative control (stronger effect = lower value) [1] was 60% (active) and the outcome [2] was “inactive”.
In the case of `COc1ccc(F)c(-c2nc(CN3CCC(c4ccccc4)CC3)c(C)o2)c1`, the Tl flux remaining, % of negative control (stronger effect = lower value) [1] was 45.5% (active) and the outcome [2] was “inactive”.
With `O=C(Nc1ccccc1Cl)/C(Cl)=C(\Cl)S(=O)c1ccccc1` (stereo not drawn) the Tl flux remaining, % of negative control (stronger effect = lower value) [1] was 60.5% (active) and the FluxOR signal as % of negative control (100 = no effect) [2] was 57.5% (active).
For `C(=C\c1ccccc1)/CSc1nnc(-c2cccnc2)n1Cc1ccco1`, the Tl flux remaining, % of negative control (stronger effect = lower value) [1] was 37% (active) and the outcome [2] was “inactive”.
